# High-throughput results from PubChem.
# A selection: hits, their analogues and other compounds. The true share with any hit is near 0.87%.
# TLR9-MyD88 block: TLR9-MyD88 interaction inhibition; Q9NR96+Q99836; CHO BLA complementation TLR9-MyD88, CCF4 FRET ratio; inhibition, % at 4.98 µM; 0.21% of 340,000 active; AID 504734;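 active means inhibition above the mean over all tested compounds plus 3 SD, cut at about 21% in these data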
# Target sequence (Q99836 whole entry, looked up): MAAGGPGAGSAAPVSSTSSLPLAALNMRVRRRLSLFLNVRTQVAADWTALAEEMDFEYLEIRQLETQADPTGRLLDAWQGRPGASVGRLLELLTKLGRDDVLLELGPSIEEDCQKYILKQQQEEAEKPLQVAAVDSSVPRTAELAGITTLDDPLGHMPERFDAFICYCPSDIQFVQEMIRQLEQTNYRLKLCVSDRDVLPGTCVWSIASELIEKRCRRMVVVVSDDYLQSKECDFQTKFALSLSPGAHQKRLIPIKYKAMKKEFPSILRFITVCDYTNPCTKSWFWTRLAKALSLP
# Target sequence (Q9NR96 whole entry, looked up): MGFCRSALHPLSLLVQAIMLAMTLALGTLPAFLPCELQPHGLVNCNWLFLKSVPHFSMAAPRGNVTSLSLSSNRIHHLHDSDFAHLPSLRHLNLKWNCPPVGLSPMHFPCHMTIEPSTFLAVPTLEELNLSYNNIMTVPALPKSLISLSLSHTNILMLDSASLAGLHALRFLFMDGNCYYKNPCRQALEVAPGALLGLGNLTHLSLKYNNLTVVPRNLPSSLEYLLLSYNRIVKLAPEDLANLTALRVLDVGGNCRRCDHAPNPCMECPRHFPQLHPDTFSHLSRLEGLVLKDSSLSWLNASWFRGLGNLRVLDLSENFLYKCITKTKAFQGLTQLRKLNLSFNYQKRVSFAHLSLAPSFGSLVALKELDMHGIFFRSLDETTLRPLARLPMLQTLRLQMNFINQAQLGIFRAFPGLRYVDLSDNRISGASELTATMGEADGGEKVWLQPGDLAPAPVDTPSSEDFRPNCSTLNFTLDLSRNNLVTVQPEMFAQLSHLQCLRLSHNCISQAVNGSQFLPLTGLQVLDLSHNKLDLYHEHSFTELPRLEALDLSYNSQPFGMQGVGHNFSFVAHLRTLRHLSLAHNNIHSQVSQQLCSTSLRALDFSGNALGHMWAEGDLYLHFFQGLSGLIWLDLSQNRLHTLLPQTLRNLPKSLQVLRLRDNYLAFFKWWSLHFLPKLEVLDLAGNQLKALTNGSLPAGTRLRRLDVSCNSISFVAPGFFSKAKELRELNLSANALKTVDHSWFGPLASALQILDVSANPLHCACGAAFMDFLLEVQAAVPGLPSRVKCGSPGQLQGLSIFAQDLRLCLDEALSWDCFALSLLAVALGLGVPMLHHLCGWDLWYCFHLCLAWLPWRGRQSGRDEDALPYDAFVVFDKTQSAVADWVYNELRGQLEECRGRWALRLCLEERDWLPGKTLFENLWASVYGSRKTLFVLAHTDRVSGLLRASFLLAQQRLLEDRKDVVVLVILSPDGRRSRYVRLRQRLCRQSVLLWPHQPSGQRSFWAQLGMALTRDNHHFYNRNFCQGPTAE
# IDE act: activators of human insulin-degrading enzyme in cells; AID 493087; activation, % at 5.96 µM; P14735; HEK cells, FAbeta-B cleavage, fluorescence polarization; 0% vehicle, 100% cell-free pure enzyme wells; 0.073% of 340,000 active;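 active means activation above the mean of all tested compounds plus 3 SD, set per screening campaign, cut at about 17% in these data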
# TLR4 MyD88 comp: blocks binding of human TLR4 to MyD88 | AID 861 | O00206+Q99836 | HeLa CL3-4 TLR4/MyD88 BLA complementation, FRET ratio | inhibition, % at 8.4 µM | 0.18% of 200,000 active; in the data active means inhibition above about 25%
# NOD2-RIPK2 inh: blocks binding of human NOD2 to RIPK2 | O43353 | CHO BLA complementation NOD2-RIPK2, CCF4 ratio | inhibition, % at 4.98 µM | 0.38% of 360,000 active; in the data active means inhibition above about 21%
# IDE cell inh: cellular human IDE inhibition; HEK cells, FAbetaB cleavage, fluorescence polarization; inhibition, % at 5.59 µM; 0.41% of 320,000 active; P14735; AID 434962;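 active means percent inhibition above the average of all tested compounds plus 3 SD, set per screening campaign, cut at about 16% in these data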;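 further: IDE supplied by intact live HEK cells; FP after avidin binding of uncleaved biotin substrate so inhibition keeps polarization high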
# NOD2 RIPK2 conf: NOD2-RIPK2 interaction inhibition confirmed; shares compounds with NOD2-RIPK2 inh; CHO cells, NOD2-RIPK2 BLA complementation, CCF4 FRET; inhibition, % at 4.98 µM; 70% of 1,200 active; AID 624370;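 active means mean inhibition across replicates above a set limit taken from the earlier primary screen, cut at about 21% in these data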
# BLA counter: hits BLA reporter in NOD2-RIPK2 inhibitor counterscreen | 57% of 1,200 active | shares compounds with NOD2-RIPK2 inh | CHO BLA reporter, CCF4 FRET ratio | inhibition, % at 4.98 µM;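 active means mean inhibition above the low-control mean inhibition plus three low-control SD, cut at about 11% in these data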
# Numbers stand for hits; 0 = inactive; - = no result shown.
SMILES,TLR9-MyD88 block,IDE act,TLR4 MyD88 comp,NOD2-RIPK2 inh,IDE cell inh,NOD2 RIPK2 conf,BLA counter
CN1C(=O)c2cccc3c(S(=O)(=O)N(C)C)ccc1c23,0,0,-,22,0,0,16
COc1ccc(/C=C(\C#N)C(=O)NCc2ccccc2)cc1O,0,0,-,0,0,-,-
CN1Cc2c(N3CCOCC3)nc3sc(C(=O)c4ccc(Br)cc4)c(N)c3c2CC1(C)C,-,-,-,24,0,29,30
O=C(CN1CCN(S(=O)(=O)c2ccc(Br)cc2)CC1)N/N=C/c1ccc(Cl)c([N+](=O)[O-])c1,0,0,0,33.1,0,31.8,0
CN(C)c1nc2ncn(Cc3ccccc3)c2c(=O)[nH]1,0,0,-,0,0,-,-
COC(=O)[C@]12CCCCC=C1N(Cc1ccc(Cl)cc1Cl)C(=O)[C@H](CC(=O)NCC1CCCCC1)C2,-,-,-,0,-,-,-
C#CCN(C[C@@H]1[C@@H](OC(=O)NCc2ccccc2F)[C@@H](OC(=O)NCc2ccccc2F)Cn2c(=O)ccc(=O)n21)S(=O)(=O)c1ccc(C)cc1,0,-,-,23,-,21,0
Cc1ccc(-c2cc(-c3n[nH]c(=S)o3)c3ccccc3n2)cc1,0,0,0,22,0,0,0
CCN(CC)c1ccc(C(=C2C=CC(=[N+](CC)CC)C=C2)c2ccc(N(CC)CC)cc2)cc1,0,0,-,41.0,-,49.3,0
CCOC(=O)c1sc(-c2cccc(C(F)(F)F)c2)nc1O,0,0,-,0,0,-,-
CSc1c(CC(=O)Nc2ccccc2)n(Cc2ccccc2)c2ccccc12,0,0,0,0,0,-,-
O=C(Cn1ncc(Cl)c(Cl)c1=O)NCC1CCCCC1,0,0,0,21,0,29,0
O=C(c1cc(S(=O)(=O)N2CCOCC2)c(Cl)cc1Cl)N1CCN(S(=O)(=O)c2cccc(F)c2)CC1,0,0,-,0,0,-,-
O=C1NC(=O)C2(CCCCCCCCCCC2)N1,0,0,-,0,0,-,-
COc1ccc(CC(=O)Nc2ccncc2Cl)cc1,0,0,-,0,0,-,-
O=C(Cc1ccccc1F)N1CCN(S(=O)(=O)c2ccc(Cl)cc2)CC1,0,0,-,0,0,-,-
CC(C)(C)c1nc2c(C#N)c(-c3ccc(Cl)cc3)ccn2n1,0,0,0,24,0,0,0
COc1ccc(OC)c2sc(N(CCCN(C)C)C(=O)c3ccc(S(=O)(=O)N4CCc5ccccc5C4)cc3)nc12,-,-,-,-,0,-,-
C/C(=N\Nc1ccc(F)cc1F)c1ccc(Br)s1,0,0,0,0,0,-,-
C/C(=N\Nc1ccc([N+](=O)[O-])cc1)c1ccc(C#N)cc1,0,0,-,0,0,-,-
Cc1ccc(/C=N/Nc2ccnc3cc(Cl)ccc23)c(C)c1,0,0,0,21.2,0,30.5,41.8
COc1ccccc1C1CC(=O)Nc2c1c(=O)n(C)c(=O)n2C (configuration not stated),0,0,0,0,0,-,-
COc1cc(C(O)c2nc(-c3ccc(F)c(Cl)c3)cs2)ccc1F (configuration not stated),-,-,-,0,-,-,-
Cc1ccc(NC(=O)Cn2ncc(Cl)c(Cl)c2=O)cc1S(=O)(=O)N1CCCCC1,0,0,-,34,0,43,10
COCc1nnc(NC(=O)c2cc(OC)c(OC)cc2[N+](=O)[O-])s1,0,0,0,0,0,-,-
SMILES,TLR9-MyD88 block,IDE act,TLR4 MyD88 comp,NOD2-RIPK2 inh,IDE cell inh,NOD2 RIPK2 conf,BLA counter
CCOc1ccccc1C=NNC(=O)C(=O)NN=Cc1ccccc1OCC,0,0,-,24,-,0,0
O=C1C(=NO)C(c2ccccc2)Oc2ccccc21 (configuration not stated),0,0,-,28,-,0,27
CCOC(=O)C1(CCCc2ccccc2)CCN(C(=O)c2ccoc2)CC1,0,0,0,45,0,0,0
Cc1cccc(CS(=O)(=O)c2ncc(Cl)c(C(=O)NCc3ccc4c(c3)OCO4)n2)c1,0,0,-,39,0,42,0
C(=C\c1ccc2ccccc2n1)/c1ccccc1,0,0,-,0,0,-,-
COC(=O)C12OCC34C(CC5C(C)=C(O)C(=O)CC5(C)C3C(O)C1O)OC(=O)C(OC(=O)C=C(C)C)C24 (configuration not stated),0,0,-,28,-,25,0
COc1ccc2c(c1)O/C(=C\c1ccccc1C)C2=O,0,0,-,0,0,-,-
CCCCCOc1ccc(Br)cc1/C(C)=N/NC1=NCCN1,0,0,0,22.6,0,22.3,0
Cc1ccccc1NC(=O)c1sc2nc3c(c(-c4ccco4)c2c1N)CCCC3,0,0,0,39,0,51,56
Cc1ccccc1N1CCN(C(=S)c2ccccc2)CC1,0,0,0,24.1,0,0,0
COC1=C(OC)C(=O)C(Sc2ccc3ccccc3c2)=CC1=O,0,0,-,25.1,-,69.5,31.4
Cc1ccc(S(=O)(=O)N2C[C@H]3C(=O)C[C@@H](c4ccccc4F)N(S(=O)(=O)c4ccc(C)cc4)[C@H]3C[C@H]2c2cccc3ccccc23)cc1,0,-,-,0,-,-,-
CC(NC(=O)/C(C#N)=C/c1ccco1)c1ccccc1 (configuration not stated),0,0,-,0,0,-,-
O=C1C=C(c2c(O)ccc3ccccc23)c2ccccc2C1=O,0,0,-,21,-,0,0
C[C@H]1CN([C@@H](C)CO)C(=O)c2cccc(NC(=O)c3cnccn3)c2O[C@@H]1CN(C)S(=O)(=O)c1ccc(F)cc1,0,0,-,0,0,-,-
CCCN1C(=O)S/C(=C/c2ccc(N3CCOCC3)o2)C1=O,0,0,-,41,0,0,0
CN1CCN(c2ccc(NC(=O)c3ccc([N+](=O)[O-])o3)cc2Cl)CC1,0,0,-,23,0,0,17
CCN(CC)c1ccc(C=C(c2nnnn2-c2ccc(C)cc2)c2nnnn2-c2ccc(C)cc2)cc1,0,0,0,22.0,0,27.9,34.1
O=C(O)c1ccccc1NS(=O)(=O)c1cccc(C(F)(F)F)c1,0,0,0,0,0,-,-
O=C1/C(=C/c2cccc([N+](=O)[O-])c2)Oc2cc(O)ccc21,0,0,-,0,0,-,-
CCOC(=O)C1CCN(Cc2cc(Cl)c3ccccc3c2O)CC1,0,0,-,28,0,0,0
COc1ccc(-c2nn(-c3ccccc3)cc2/C=C/C(=O)OCC(=O)Nc2cccc(C#N)c2)cc1,0,0,0,36,0,0,0
Cc1c(C(=O)N2CCCC2)oc2c1-c1[nH]ncc1CC2,0,0,0,20.9,0,0,0
CC(=O)Nc1cccc(-c2ccnc3c2CC(C)(C(=O)NCc2ccncc2)O3)c1 (configuration not stated),-,-,-,21,-,0,0
NC(=O)c1sc2nc(-c3ccccc3)ccc2c1N,0,0,-,0,0,-,-
CCOc1ccc(CNC(=O)CCc2cn(C)c3ccccc23)cc1OC,0,0,0,37,0,0,0
Cc1c(C(=O)Nc2ccc3c(c2)OCO3)sc2nc(-c3ccccc3)cn12,0,0,0,0,0,-,-
